Measurements reported in the supplement of paper PMC10849652.
About 8,800 targets were measured; listed, in parts, are those with a hit and a random draw of the rest. About 0.5% of all pairs of compound and target were hits.

The targets below were run with COc1cc2nc(-c3cc(F)ccc3O)nc(N[C@@H]3CNC[C@H]3C(C)(C)O)c2cc1OC (assay: log2 fold change, soluble protein after heating vs DMSO (PISA); higher = thermal stabilisation; K562 lysate, 10 uM; active = over 0.2 and 3.5 SD of the protein, either way, in both replicates (recomputed)).
Outline: (§1)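 Dounce homogenisation of K562 pellets in PBS pH 7.4 with 1 mM MgCl2 produced a crude extract, used at 1 mg/mL protein. Exposure to 10 μM compound lasted 30 min, and aliquots were then heated for 3 min across 48°C-58°C, pooled and brought to 0.5% NP-40 at 4°C. The supernatant after 21,000xg for 90 min was quantified by TMTpro 16plex LC-MS/MS with channel sums equalised. Duplicate values are given as log-two fold change in thermal stability relative to solvent controls.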

UniProt Q9H270, sequence (Q9H270 whole entry, looked up): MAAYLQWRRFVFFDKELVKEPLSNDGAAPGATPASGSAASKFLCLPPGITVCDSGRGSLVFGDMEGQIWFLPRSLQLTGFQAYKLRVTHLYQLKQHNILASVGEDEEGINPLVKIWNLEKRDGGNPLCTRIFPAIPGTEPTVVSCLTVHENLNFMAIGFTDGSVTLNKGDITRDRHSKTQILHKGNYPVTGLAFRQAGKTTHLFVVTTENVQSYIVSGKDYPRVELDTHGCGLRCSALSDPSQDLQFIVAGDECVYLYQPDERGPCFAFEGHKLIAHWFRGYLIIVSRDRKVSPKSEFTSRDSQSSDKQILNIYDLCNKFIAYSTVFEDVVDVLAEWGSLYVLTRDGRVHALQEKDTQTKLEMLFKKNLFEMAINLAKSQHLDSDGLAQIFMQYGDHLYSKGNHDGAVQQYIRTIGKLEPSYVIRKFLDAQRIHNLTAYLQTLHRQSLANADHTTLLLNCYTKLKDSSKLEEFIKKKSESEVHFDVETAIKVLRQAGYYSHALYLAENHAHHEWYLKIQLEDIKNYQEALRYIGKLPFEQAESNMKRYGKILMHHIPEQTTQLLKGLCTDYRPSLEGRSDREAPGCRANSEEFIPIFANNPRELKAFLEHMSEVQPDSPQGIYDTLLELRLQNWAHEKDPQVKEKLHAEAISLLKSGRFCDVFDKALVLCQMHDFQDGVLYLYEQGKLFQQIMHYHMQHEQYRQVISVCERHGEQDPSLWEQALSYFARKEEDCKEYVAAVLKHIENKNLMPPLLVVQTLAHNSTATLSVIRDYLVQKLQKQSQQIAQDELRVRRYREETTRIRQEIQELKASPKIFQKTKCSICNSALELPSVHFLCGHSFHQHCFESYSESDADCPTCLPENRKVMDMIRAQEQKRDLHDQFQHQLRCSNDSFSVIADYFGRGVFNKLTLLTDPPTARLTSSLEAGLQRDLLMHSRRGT
UniProt P22695, sequence (P22695 whole entry, looked up): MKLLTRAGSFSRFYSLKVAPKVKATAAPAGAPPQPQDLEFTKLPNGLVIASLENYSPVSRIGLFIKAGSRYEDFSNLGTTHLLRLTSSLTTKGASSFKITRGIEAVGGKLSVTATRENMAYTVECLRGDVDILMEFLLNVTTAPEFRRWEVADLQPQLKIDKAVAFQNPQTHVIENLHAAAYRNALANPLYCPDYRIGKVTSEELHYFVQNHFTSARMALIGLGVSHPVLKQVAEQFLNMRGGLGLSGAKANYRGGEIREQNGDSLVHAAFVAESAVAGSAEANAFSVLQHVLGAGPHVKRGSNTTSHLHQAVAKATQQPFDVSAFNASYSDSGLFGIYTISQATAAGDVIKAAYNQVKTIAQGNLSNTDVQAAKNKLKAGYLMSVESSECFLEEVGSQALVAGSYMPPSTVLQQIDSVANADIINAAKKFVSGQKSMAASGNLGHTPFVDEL
UniProt Q9UKW4, sequence (Q9UKW4 whole entry, looked up): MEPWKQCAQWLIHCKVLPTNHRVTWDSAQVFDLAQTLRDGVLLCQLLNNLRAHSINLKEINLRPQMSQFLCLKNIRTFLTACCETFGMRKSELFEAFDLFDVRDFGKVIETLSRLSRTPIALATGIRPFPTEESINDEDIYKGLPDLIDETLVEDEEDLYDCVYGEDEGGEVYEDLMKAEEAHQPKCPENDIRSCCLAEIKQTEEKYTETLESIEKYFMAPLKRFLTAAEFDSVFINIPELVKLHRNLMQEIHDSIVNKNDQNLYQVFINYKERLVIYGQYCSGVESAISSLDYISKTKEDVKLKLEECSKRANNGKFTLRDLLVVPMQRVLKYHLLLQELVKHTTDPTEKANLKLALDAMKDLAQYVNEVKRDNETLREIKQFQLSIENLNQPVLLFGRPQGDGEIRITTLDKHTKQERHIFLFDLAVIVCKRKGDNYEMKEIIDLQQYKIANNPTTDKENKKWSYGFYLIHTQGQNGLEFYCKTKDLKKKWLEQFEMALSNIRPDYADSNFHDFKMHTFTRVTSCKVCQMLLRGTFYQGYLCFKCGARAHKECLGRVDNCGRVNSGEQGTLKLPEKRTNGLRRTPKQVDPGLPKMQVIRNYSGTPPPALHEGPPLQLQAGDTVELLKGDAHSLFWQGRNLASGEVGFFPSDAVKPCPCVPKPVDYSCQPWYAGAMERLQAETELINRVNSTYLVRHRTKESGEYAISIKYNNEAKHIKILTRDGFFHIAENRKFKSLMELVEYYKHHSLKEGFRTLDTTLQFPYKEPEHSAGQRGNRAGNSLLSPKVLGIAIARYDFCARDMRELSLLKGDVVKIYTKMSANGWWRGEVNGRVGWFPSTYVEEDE
UniProt Q96S55, sequence (Q96S55 whole entry, looked up): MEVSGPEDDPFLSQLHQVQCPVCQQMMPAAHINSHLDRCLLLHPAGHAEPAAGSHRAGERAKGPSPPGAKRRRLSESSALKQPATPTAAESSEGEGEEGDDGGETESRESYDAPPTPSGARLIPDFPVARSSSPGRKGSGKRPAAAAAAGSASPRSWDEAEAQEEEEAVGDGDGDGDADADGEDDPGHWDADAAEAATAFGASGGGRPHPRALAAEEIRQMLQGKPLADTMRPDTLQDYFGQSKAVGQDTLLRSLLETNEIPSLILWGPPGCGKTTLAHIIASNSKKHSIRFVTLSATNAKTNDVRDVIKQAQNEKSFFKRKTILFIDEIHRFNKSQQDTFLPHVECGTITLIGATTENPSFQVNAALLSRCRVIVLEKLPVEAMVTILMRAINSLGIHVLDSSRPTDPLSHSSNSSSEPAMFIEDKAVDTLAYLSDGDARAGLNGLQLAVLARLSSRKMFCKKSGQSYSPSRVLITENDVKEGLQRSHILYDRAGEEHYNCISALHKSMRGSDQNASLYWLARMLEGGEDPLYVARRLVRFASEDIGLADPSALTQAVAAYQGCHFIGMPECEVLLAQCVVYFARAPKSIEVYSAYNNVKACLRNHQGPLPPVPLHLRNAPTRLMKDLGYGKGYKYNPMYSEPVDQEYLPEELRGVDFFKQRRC
UniProt Q8TBZ3, sequence (Q8TBZ3 whole entry, looked up): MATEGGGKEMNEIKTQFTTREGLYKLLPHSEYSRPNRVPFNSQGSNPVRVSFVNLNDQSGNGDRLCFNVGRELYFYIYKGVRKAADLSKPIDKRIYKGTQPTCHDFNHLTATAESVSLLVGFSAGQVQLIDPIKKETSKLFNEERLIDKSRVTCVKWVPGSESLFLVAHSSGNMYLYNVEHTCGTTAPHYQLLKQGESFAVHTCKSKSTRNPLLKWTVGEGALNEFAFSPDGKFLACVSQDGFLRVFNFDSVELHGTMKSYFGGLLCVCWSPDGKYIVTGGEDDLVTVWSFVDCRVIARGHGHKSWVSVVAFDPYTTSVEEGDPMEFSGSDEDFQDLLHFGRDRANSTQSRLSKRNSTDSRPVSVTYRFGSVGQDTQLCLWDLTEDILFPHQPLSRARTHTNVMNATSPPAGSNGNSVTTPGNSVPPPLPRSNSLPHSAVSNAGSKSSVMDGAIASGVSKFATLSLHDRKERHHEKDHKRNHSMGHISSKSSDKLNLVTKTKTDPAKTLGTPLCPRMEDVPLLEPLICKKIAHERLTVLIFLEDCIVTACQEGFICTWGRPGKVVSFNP
UniProt Q96QU8, sequence (Q96QU8 whole entry, looked up): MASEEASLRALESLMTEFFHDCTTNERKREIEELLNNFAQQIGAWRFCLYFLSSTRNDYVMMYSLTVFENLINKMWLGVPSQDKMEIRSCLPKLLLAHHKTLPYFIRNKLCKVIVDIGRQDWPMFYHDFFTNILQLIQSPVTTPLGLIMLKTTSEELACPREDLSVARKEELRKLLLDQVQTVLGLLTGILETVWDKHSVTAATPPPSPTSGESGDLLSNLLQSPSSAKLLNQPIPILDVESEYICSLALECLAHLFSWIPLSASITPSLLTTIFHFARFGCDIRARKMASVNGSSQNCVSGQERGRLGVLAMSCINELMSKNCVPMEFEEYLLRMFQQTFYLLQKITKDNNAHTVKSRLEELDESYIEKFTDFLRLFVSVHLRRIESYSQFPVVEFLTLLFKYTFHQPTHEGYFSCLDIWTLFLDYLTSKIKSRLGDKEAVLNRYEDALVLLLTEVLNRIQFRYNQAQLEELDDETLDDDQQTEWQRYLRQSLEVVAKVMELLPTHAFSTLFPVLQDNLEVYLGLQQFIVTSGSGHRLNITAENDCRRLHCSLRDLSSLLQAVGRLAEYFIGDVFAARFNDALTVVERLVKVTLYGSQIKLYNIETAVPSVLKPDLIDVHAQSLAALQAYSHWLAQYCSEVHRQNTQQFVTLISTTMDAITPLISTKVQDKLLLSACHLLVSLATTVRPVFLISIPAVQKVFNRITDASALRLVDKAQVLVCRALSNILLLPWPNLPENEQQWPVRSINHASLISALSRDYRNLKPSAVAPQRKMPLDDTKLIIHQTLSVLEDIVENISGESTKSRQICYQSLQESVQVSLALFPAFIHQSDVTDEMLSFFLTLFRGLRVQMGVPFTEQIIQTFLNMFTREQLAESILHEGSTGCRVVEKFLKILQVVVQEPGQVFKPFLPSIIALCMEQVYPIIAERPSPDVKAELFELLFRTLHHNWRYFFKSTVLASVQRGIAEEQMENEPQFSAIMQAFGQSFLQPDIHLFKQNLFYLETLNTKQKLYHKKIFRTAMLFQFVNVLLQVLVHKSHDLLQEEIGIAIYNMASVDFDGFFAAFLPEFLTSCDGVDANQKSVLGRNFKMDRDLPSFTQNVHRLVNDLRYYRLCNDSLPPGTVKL
UniProt O00258, sequence (O00258 whole entry, looked up): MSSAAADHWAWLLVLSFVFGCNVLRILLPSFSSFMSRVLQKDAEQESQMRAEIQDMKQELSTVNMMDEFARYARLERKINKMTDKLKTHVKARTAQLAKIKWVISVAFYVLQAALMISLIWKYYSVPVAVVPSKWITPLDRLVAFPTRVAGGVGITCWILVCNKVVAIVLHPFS
UniProt Q9UK41, sequence (Q9UK41 whole entry, looked up): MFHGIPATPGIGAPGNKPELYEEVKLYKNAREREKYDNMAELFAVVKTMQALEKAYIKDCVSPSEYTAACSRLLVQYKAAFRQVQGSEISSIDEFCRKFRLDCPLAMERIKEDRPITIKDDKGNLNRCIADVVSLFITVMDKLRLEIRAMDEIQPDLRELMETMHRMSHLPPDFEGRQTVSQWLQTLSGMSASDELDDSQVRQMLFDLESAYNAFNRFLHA

log2 fold change, inactive:
YES1 (UniProt P07947) 0.087, XAB2 (UniProt Q9HCS7) 0.025, VCPIP1 (UniProt Q96JH7) -0.006, ZC3H13 (UniProt Q5T200) 0.016, ZNF609 (UniProt O15014) 0.018, ZC3H11A (UniProt O75152) 0.09, VPS28 (UniProt Q9UK41) 0, ZMYM4 (UniProt Q5VZL5) 0.004, ZNF217 (UniProt O75362) 0.219, YDJC (UniProt A8MPS7) 0.007, XPNPEP1 isoform 3 (UniProt Q9NQW7) 0.002, USP9X (UniProt Q93008) 0.013, UQCRC2 (UniProt P22695) 0.024, WRB (UniProt O00258) 0.022, ZBTB33 (UniProt Q86T24) -0.307, WDR62 isoform 4 (UniProt O43379) 0.052, XPO6 (UniProt Q96QU8) 0.031, VPS35L (UniProt Q7Z3J2) -0.023, YEATS4 (UniProt O95619) -0.008, YWHAQ (UniProt P27348) 0.008, VRK1 (UniProt Q99986) -0.007, ZC3HC1 (UniProt Q86WB0) -0.013, USP3 (UniProt Q9Y6I4) 0.028, VPS11 (UniProt Q9H270) 0.019, VPS16 (UniProt Q9H269) -0.004, WDR20 isoform 7 (UniProt Q8TBZ3) -0.002, VAV3 isoform 4 (UniProt Q9UKW4) 0.054, WRNIP1 (UniProt Q96S55) -0.014, UNC13D (UniProt Q70J99) 0.001, VARS (UniProt P26640) 0.003, UTP18 (UniProt Q9Y5J1) -0.05

What follows are targets tested with COc1cc2ncnc(Nc3ccc(F)c(Cl)c3)c2cc1OCCCN1CCOCC1 [gefitinib] in the same assay as above.
Outline: as §1

log2 fold change, inactive:
YES1 (UniProt P07947) -0.13, XAB2 (UniProt Q9HCS7) 0.046, VCPIP1 (UniProt Q96JH7) -0.04, ZC3H13 (UniProt Q5T200) -0.077, ZNF609 (UniProt O15014) -0.002, ZC3H11A (UniProt O75152) 0.034, VPS28 (UniProt Q9UK41) 0.034, ZMYM4 (UniProt Q5VZL5) 0.047, ZNF217 (UniProt O75362) -0.013, YDJC (UniProt A8MPS7) -0.02, XPNPEP1 isoform 3 (UniProt Q9NQW7) 0.002, USP9X (UniProt Q93008) 0.002, UQCRC2 (UniProt P22695) -0.013, WRB (UniProt O00258) 0.061, ZBTB33 (UniProt Q86T24) 0.086, WDR62 isoform 4 (UniProt O43379) 0.013, XPO6 (UniProt Q96QU8) 0.067, VPS35L (UniProt Q7Z3J2) -0.076, YEATS4 (UniProt O95619) -0.064, YWHAQ (UniProt P27348) -0.06, VRK1 (UniProt Q99986) -0.026, ZC3HC1 (UniProt Q86WB0) 0.024, USP3 (UniProt Q9Y6I4) -0.005, VPS11 (UniProt Q9H270) -0.007, VPS16 (UniProt Q9H269) 0.013, WDR20 isoform 7 (UniProt Q8TBZ3) -0.149, VAV3 isoform 4 (UniProt Q9UKW4) 0.036, WRNIP1 (UniProt Q96S55) 0.033, UNC13D (UniProt Q70J99) -0.034, VARS (UniProt P26640) -0.006, UTP18 (UniProt Q9Y5J1) -0.046
